According to the supplement of paper PMC12645437, “Orthogonal IMiD-Degron Pairs Induce Selective Protein Degradation in Cells” (ACS Chemical Biology, 2025):
The full ranking holds about 8,300 sequences; the median of “log2 fold change of degron read counts, EGFP-low vs EGFP+ sorted cells (limma voom), compound-induced degradation” is about -1.1, and the highest 2% start at about 3.2. This excerpt belongs to a sample that is enriched for the highest values.

Molecular target: T1, CRBN, Q96SW2
T1 chain: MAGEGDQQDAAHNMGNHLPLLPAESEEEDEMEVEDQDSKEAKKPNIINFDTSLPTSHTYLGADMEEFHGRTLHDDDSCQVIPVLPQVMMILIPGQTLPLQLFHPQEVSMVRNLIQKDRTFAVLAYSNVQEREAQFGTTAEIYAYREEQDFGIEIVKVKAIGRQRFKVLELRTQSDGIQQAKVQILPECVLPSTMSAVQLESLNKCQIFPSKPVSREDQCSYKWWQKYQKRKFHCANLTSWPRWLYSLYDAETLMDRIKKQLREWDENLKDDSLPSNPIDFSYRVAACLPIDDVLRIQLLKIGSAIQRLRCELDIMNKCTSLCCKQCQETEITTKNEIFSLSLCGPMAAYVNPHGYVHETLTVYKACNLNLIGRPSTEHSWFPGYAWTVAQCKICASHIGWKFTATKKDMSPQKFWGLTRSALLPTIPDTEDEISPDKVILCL
Assay: log2 fold change of degron read counts, EGFP-low vs EGFP+ sorted cells (limma voom), compound-induced degradation; higher = more compound-induced degradation of the degron-EGFP fusion; degrons are variants of IKZF1/3 zinc finger 2; compound dose not given here
Conditions: Jurkat, 18 h

[1] = compound: compound 19 (5-tert-butyl-thalidomide)
[2] = compound: compound 22 (5-morpholino-thalidomide)
[3] = compound: compound 33 (diphenyl IMiD analogue)
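Further: pooled lentiviral library of zinc finger degron-EGFP fusions in mCherry-positive Jurkat cells, FACS-sorted after compound exposure, with degron abundance counted by next-generation sequencing.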

## FICNQCGHQFTQKGNLLRHIKL [46F_47I_49N_50Q_52G_53H_54Q_55F_67L_, Q9UKT9]
[1]
  log2 fold change of degron read counts: -3.84
[2]
  log2 fold change of degron read counts: -3.33
[3]
  log2 fold change of degron read counts: -2.9
compound: thalidomide
  log2 fold change of degron read counts: -3.11

## FNCEICGAFFTQKGNLLRHIKL [46F_47N_49E_50I_52G_53A_54F_55F_67L_, Q9UKT9]
[1]
  log2 fold change of degron read counts: 0.798
[2]
  log2 fold change of degron read counts: -1.38
[3]
  log2 fold change of degron read counts: -0.734
compound: thalidomide
  log2 fold change of degron read counts: -1.26

## FACNICGAGFTQKGNLLRHIKL [46F_47A_49N_50I_52G_53A_54G_55F_67L_, Q9UKT9]
[1]
  log2 fold change of degron read counts: 1.91
[2]
  log2 fold change of degron read counts: 0.962
[3]
  log2 fold change of degron read counts: -0.444
compound: thalidomide
  log2 fold change of degron read counts: -0.984

## FWCEICGRHFTQKGNLLRHIKL [46F_47W_49E_50I_52G_53R_54H_55F_67L_, Q9UKT9]
[1]
  log2 fold change of degron read counts: 0.466
[2]
  log2 fold change of degron read counts: 0.665
[3]
  log2 fold change of degron read counts: 0.0348
compound: thalidomide
  log2 fold change of degron read counts: -0.898

## FNCPICGRMFTQKGNLLRHIKL [46F_47N_49P_50I_52G_53R_54M_55F_67L_, Q9UKT9]
[1]
  log2 fold change of degron read counts: -0.587
[2]
  log2 fold change of degron read counts: -0.626
[3]
  log2 fold change of degron read counts: -0.159
compound: thalidomide
  log2 fold change of degron read counts: -0.181

## FGCNQCGHNFTQKGNLLRHIKL [46F_47G_49N_50Q_52G_53H_54N_55F_67L_, Q9UKT9]
[1]
  log2 fold change of degron read counts: -2.02
[2]
  log2 fold change of degron read counts: -2.05
[3]
  log2 fold change of degron read counts: -2.04
compound: thalidomide
  log2 fold change of degron read counts: -1.85

## LLCPICGFHCTQKGNLLRHIKL [46L_47L_49P_50I_52G_53F_54H_55C_67L_, Q9UKT9]
[1]
  log2 fold change of degron read counts: -0.42
[2]
  log2 fold change of degron read counts: 0.0892
[3]
  log2 fold change of degron read counts: 1.25
compound: thalidomide
  log2 fold change of degron read counts: 1.51

## FICPICGHFFTQKGNLLRHIKL [46F_47I_49P_50I_52G_53H_54F_55F_67L_, Q9UKT9]
[1]
  log2 fold change of degron read counts: -1.6
[2]
  log2 fold change of degron read counts: -2.08
[3]
  log2 fold change of degron read counts: -1.13
compound: thalidomide
  log2 fold change of degron read counts: -1.31

## LWCPICGFTCTQKGNLLRHIKL [46L_47W_49P_50I_52G_53F_54T_55C_67L_, Q9UKT9]
[1]
  log2 fold change of degron read counts: 3.24
[2]
  log2 fold change of degron read counts: 3.71
[3]
  log2 fold change of degron read counts: 3.05
compound: thalidomide
  log2 fold change of degron read counts: 2.09

## LGCPICGFTCTQKGNLLRHIKL [46L_47G_49P_50I_52G_53F_54T_55C_67L_, Q9UKT9]
[1]
  log2 fold change of degron read counts: 3.65
[2]
  log2 fold change of degron read counts: 2.87
[3]
  log2 fold change of degron read counts: 1.97
compound: thalidomide
  log2 fold change of degron read counts: 1.36

## LECPICGFTCTQKGNLLRHIKL [46L_47E_49P_50I_52G_53F_54T_55C_67L_, Q9UKT9]
[1]
  log2 fold change of degron read counts: 1.1
[2]
  log2 fold change of degron read counts: 0.00767
[3]
  log2 fold change of degron read counts: 2.64
compound: thalidomide
  log2 fold change of degron read counts: 3.38

## LYCPICGFTCTQKGNLLRHIKL [46L_47Y_49P_50I_52G_53F_54T_55C_67L_, Q9UKT9]
[1]
  log2 fold change of degron read counts: 3.6
[2]
  log2 fold change of degron read counts: 3.63
[3]
  log2 fold change of degron read counts: 2.97
compound: thalidomide
  log2 fold change of degron read counts: 2.63

## LECEICGFTCTQKGNLLRHIKL [46L_47E_49E_50I_52G_53F_54T_55C_67L_, Q9UKT9]
[1]
  log2 fold change of degron read counts: 0.26
[2]
  log2 fold change of degron read counts: -0.872
[3]
  log2 fold change of degron read counts: 1.66
compound: thalidomide
  log2 fold change of degron read counts: 2.87

## LQCNQCGFICTQKGNLLRHIKL [46L_47Q_49N_50Q_52G_53F_54I_55C_67L_, Q9UKT9]
[1]
  log2 fold change of degron read counts: -2.79
[2]
  log2 fold change of degron read counts: -2.4
[3]
  log2 fold change of degron read counts: -2.23
compound: thalidomide
  log2 fold change of degron read counts: -0.473

## FVCNQCGRTFTQKGNLLRHIKL [46F_47V_49N_50Q_52G_53R_54T_55F_67L_, Q9UKT9]
[1]
  log2 fold change of degron read counts: -2.81
[2]
  log2 fold change of degron read counts: -2.9
[3]
  log2 fold change of degron read counts: -2.85
compound: thalidomide
  log2 fold change of degron read counts: -2.6

## FACDQCGAIFTQKGNLLRHIKL [46F_47A_49D_50Q_52G_53A_54I_55F_67L_, Q9UKT9]
[1]
  log2 fold change of degron read counts: -1.3
[2]
  log2 fold change of degron read counts: -2.79
[3]
  log2 fold change of degron read counts: -2.17
compound: thalidomide
  log2 fold change of degron read counts: -2.61

## FECEICGHHFTQKGNLLRHIKL [46F_47E_49E_50I_52G_53H_54H_55F_67L_, Q9UKT9]
[1]
  log2 fold change of degron read counts: -3.57
[2]
  log2 fold change of degron read counts: -3.77
[3]
  log2 fold change of degron read counts: -3.12
compound: thalidomide
  log2 fold change of degron read counts: -3.14

## FWCPICGRHFTQKGNLLRHIKL [46F_47W_49P_50I_52G_53R_54H_55F_67L_, Q9UKT9]
[1]
  log2 fold change of degron read counts: 0.105
[2]
  log2 fold change of degron read counts: 0.12
[3]
  log2 fold change of degron read counts: -0.0382
compound: thalidomide
  log2 fold change of degron read counts: -0.795
